# PubChem BioAssay (Tox21)
# Results filed as inconclusive are left out. A call without a number means that no potency is given here. The source made the active and inactive calls. Unless noted, calls come from the whole dose curve.
# Experiments:
# [1] = Nuclear factor erythroid 2-related factor 2/antioxidant responsive element (Nrf2/ARE) small molecule agonists: qHTS cell viability counter screen in human keratinocytes (AID 1919968; active = well fitted curve in the direction sought with a large enough effect in the repeat runs; an effect the other way counts as inactive or inconclusive; note: nearly all actives have a fitted effect of over 55% in size; note: potency is the fitted concentration of half-maximal effect)
# Procedure, shortened: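 KeratinoSens cells (HaCaT keratinocytes stably carrying an ARE-luciferase reporter) were seeded at 1,500 cells/well and rested 5 h at 37 C/5% CO2. They were then exposed to compounds in DMSO for 23 h. Viability was read by CellTiter-Fluor fluorescence after 1 h.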
# [2] = Nuclear factor erythroid 2-related factor 2/antioxidant responsive element (Nrf2/ARE) small molecule agonists: luciferase reporter gene qHTS assay in human keratinocytes (AID 1919969); note: nearly all actives have a fitted effect of over 35% in size; note: potency is the fitted concentration of half-maximal effect
# [3] = biological target: Gonadotropin-releasing hormone receptor (Homo sapiens) (UniProt P30968); assay: Human gonadotropin-releasing hormone receptor (GnRHR) small molecule agonists, calcium flux assay in GnRHR-HEK293 cells (AID 1920063); note: nearly all actives have a fitted effect of over 35% in size; note: potency is the fitted concentration of half-maximal effect
# Chain of Gonadotropin-releasing hormone receptor (Homo sapiens) (P30968 whole entry, looked up): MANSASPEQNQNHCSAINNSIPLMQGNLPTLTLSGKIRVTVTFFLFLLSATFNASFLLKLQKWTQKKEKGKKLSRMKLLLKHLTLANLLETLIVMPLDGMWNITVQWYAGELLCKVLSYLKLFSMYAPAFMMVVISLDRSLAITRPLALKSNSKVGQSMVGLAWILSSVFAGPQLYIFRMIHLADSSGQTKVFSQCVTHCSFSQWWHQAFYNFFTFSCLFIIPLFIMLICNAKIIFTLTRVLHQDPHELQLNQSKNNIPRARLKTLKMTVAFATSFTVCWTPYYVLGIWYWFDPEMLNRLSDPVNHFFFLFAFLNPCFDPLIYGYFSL
# Procedure, shortened: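 HEK293 cells stably expressing human GnRHR were plated 18 h at 37 °C, loaded with calcium dye 1 h at 37 °C, then given compound in agonist mode; fluorescence (Ex/Em 480/540) read kinetically for 3 min at 1 s intervals.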
# [4] = biological target: KiSS-1 receptor (Homo sapiens) (UniProt Q969F8); assay: Human kisspeptin (KISS1R) small molecule agonists, calcium flux assay in KISS1R-HEK293 cells (AID 1920064; active = well fitted curve in the direction sought with a large enough effect in the repeat runs; an effect the other way counts as inactive or inconclusive; note: potency is the fitted concentration of half-maximal effect)
# Chain of KiSS-1 receptor (Homo sapiens) (Q969F8 whole entry, looked up): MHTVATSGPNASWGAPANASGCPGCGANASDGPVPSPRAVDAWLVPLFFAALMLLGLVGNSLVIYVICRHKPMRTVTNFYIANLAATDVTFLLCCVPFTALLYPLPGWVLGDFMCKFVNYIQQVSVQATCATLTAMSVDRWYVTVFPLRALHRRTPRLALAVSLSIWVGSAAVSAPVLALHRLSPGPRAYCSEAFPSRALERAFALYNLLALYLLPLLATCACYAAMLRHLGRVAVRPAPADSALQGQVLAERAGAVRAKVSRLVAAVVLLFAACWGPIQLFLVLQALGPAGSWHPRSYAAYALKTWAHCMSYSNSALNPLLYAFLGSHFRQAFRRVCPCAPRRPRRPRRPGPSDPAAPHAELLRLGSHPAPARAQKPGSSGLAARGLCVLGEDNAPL
# Procedure, shortened: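 HEK293 cells stably expressing human KISS1R were plated 18 h at 37 °C, loaded with calcium dye for 1 h at 37 °C, then given compound by pin tool. Fluorescence (Ex/Em 480/540) was read kinetically for 3 min.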
# [5] = G protein-coupled receptor (GPCR) small molecule agonists, calcium flux assay: HEK293 wild type cell line counter screen (AID 1920065); note: potency is the fitted concentration of half-maximal effect
# Procedure, shortened: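 Cells were plated and cultured 18 h at 37 C/5% CO2, then loaded with calcium dye for 1 h at 37 C. Compounds in DMSO were pin-transferred in agonist mode, and fluorescence (Ex/Em 480/540) was read kinetically for 3 min at 1 s intervals.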
# [6] = p53 small molecule agonists, cell-based qHTS assay with rat liver microsomes (AID 1963578); note: potency is the fitted concentration of half-maximal effect
# Procedure, shortened: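 Each plate received p53RE-bla cells, then compound, then rat liver microsomes and NADPH (both 0.5 mg/mL final). Plates were held 16 h at 37 C, and beta-lactamase activity was detected with LiveBLAzer over 2 h.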
# [7] = p53 small molecule agonists, cell-based qHTS assay with human liver microsomes: qHTS cell viability counter screen (AID 1963579); note: nearly all actives have a fitted effect of over 45% in size; note: potency is the fitted concentration of half-maximal effect
# Procedure, shortened: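 Tox21 library compounds, delivered from DMSO stocks, were tested on p53RE-bla cells together with 0.5 mg/mL human liver microsomes and 0.5 mg/mL NADPH (final) over 16 h at 37 C; CellTiter-Glo luminescence served as the cytotoxicity measure.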
# [8] = p53 small molecule agonists, cell-based qHTS assay with rat liver microsomes: qHTS cell viability counter screen (AID 1963580); note: nearly all actives have a fitted effect of over 45% in size; note: potency is the fitted concentration of half-maximal effect
# Procedure, shortened: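 In HCT-116 cells carrying a p53 response element-bla reporter, compounds were metabolically activated in situ by rat liver microsomes with NADPH over 16 h. Cell ATP content then served as the cytotoxicity measure.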
# [9] = p53 small molecule agonists, cell-based qHTS assay: qHTS cell viability counter screen (AID 1963581); note: nearly all actives have a fitted effect of over 45% in size
# Procedure, shortened: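 p53RE-bla HCT-116 cells were exposed to compounds for 16 h at 37 C; after the beta-lactamase FRET read in the same wells, CellTiter-Glo was added and luminescence (intracellular ATP) read after 30 min at room temperature.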
# [10] = biological target: 5-hydroxytryptamine receptor 2A (Homo sapiens) (UniProt P28223); assay: 5-hydroxytryptamine receptor 2A (HTR2A) small molecule agonists, cell-based qHTS assay (AID 1963587); note: nearly all actives have a fitted effect of over 30% in size; note: potency is the fitted concentration of half-maximal effect
# Chain of 5-hydroxytryptamine receptor 2A (Homo sapiens) (P28223 whole entry, looked up): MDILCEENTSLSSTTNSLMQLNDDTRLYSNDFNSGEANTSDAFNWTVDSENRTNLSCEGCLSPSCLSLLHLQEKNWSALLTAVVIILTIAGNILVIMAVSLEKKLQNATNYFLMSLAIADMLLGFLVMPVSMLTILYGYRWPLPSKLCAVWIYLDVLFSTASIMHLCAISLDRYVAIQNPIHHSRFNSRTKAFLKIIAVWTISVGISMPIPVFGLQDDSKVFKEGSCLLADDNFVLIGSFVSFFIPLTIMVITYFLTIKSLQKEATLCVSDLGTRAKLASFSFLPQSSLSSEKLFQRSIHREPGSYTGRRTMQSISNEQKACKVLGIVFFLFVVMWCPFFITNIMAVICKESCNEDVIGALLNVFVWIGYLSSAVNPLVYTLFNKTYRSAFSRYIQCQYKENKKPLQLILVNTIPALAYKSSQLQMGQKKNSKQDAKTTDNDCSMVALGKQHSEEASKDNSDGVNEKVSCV
# Procedure, shortened: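 HTR2A-CHO cells, plated 18 h at 37 C/5% CO2, dye-loaded 1 h at 37 C; compounds in DMSO added by pin tool (agonist mode). Intracellular calcium flux read as kinetic fluorescence on FDSS over 2 min at 1 s intervals.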
# [11] = biological target: Muscarinic acetylcholine receptor M1 (Homo sapiens) (UniProt P11229); assay: Cholinergic receptor muscarinic 1 (CHRM1) small molecule antagonists, cell-based qHTS assay (AID 1963588); note: nearly all actives have a fitted effect of over 40% in size; note: potency is the fitted concentration of half-maximal effect
# Chain of Muscarinic acetylcholine receptor M1 (Homo sapiens) (P11229 whole entry, looked up): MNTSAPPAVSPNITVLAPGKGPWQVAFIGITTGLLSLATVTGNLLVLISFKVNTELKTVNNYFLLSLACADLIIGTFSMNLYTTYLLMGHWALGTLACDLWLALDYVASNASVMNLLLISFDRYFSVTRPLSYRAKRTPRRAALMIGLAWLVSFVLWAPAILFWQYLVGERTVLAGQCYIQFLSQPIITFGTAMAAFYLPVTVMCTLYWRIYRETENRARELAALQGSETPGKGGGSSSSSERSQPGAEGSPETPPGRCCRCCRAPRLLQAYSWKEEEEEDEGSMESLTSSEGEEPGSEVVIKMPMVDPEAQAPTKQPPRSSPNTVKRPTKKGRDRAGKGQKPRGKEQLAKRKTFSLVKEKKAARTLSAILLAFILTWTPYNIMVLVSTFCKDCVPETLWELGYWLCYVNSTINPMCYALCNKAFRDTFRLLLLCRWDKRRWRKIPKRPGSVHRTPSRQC
# Procedure, shortened: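 CHRM1-CHO calcium-flux assay, antagonist mode. Cells were seeded 18 h, dye-loaded 1 h at 37 C and given compound for 5 min at RT, then acetylcholine was added at 50nM. FDSS fluorescence was read 3 min; 15 concentrations, three runs.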
# [12] = biological target: Muscarinic acetylcholine receptor M1 (Homo sapiens) (UniProt P11229); assay: Cholinergic receptor muscarinic 1 (CHRM1) small molecule agonists, cell-based qHTS assay (AID 1963589); note: nearly all actives have a fitted effect of over 35% in size; note: potency is the fitted concentration of half-maximal effect
# Procedure, shortened: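 CHO cells stably expressing human CHRM1, seeded 18 h at 37 C/5% CO2, dye-loaded 1 h at 37 C, then given compound in agonist mode; intracellular calcium fluorescence read kinetically at 1 s intervals. Fifteen concentrations, three independent runs.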
# [13] = biological target: Beta-2 adrenergic receptor (Homo sapiens) (UniProt P07550); assay: Adrenergic beta2 receptor (ADRB2) small molecule antagonists, cell-based qHTS assay (AID 1963592); note: nearly all actives have a fitted effect of over 50% in size; note: potency is the fitted concentration of half-maximal effect
# Chain of Beta-2 adrenergic receptor (Homo sapiens) (P07550 whole entry, looked up): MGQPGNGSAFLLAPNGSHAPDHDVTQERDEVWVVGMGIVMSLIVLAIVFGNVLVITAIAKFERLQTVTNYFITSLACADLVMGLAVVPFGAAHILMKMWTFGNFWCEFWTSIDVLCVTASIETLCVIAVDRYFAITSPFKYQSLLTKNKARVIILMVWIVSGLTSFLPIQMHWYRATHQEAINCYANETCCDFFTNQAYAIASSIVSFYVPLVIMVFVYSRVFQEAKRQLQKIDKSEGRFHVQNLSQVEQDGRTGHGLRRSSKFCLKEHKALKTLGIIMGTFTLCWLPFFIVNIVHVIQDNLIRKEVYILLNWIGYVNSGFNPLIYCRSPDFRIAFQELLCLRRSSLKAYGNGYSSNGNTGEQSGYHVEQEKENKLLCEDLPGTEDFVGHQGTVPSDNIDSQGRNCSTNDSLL
# Procedure, shortened: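 Cells (CHO, stable ADRB2 overexpression) incubated 18-20hr at 37C; compounds added from DMSO; agonist mix (1nM isoproterenol, 100uM IBMX, 25uM Ro-20-1724) added; 0.5hr RT; d2-cAMP and anti-cAMP-cryptate added; 1hr RT; 665/615 nm read.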
# [14] = biological target: D(2) dopamine receptor (Homo sapiens) (UniProt P14416); assay: Dopamine D2 receptor (DRD2) small molecule antagonists, cell-based qHTS assay (AID 1963595; active = well fitted inhibition curve with a large enough effect in the signal ratio in the repeat runs, with a control signal flat; the % refers to the signal ratio; note: potency is the fitted concentration of half-maximal effect)
# Chain of D(2) dopamine receptor (Homo sapiens) (P14416 whole entry, looked up): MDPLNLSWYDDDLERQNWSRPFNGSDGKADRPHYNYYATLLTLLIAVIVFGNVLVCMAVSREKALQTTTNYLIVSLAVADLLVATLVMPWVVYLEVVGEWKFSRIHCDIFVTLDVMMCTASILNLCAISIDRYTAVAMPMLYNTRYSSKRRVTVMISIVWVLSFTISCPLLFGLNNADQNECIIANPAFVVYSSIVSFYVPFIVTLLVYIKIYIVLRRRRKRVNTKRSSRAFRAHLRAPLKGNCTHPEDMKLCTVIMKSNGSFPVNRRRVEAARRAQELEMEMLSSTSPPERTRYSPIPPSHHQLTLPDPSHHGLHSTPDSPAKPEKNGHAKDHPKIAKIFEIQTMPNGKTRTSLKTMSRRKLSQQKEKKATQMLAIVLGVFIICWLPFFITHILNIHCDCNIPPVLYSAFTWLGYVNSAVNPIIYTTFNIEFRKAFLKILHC
# Procedure, shortened: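 HTRF cAMP read-out at 665 and 620 nm emission (340 nm excitation). Antagonist mode: compounds were tested against 12 nM quinpirole in DRD2-HEK293 cells, with 200 nM NKH477 raising cAMP and 0.1 mM Ro20-1724 blocking its breakdown.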
# [15] = biological target: 5-hydroxytryptamine receptor 2A (Homo sapiens) (UniProt P28223); assay: 5-hydroxytryptamine receptor 2A (HTR2A) small molecule antagonists, cell-based qHTS assay (AID 1963586); note: nearly all actives have a fitted effect of over 45% in size; note: potency is the fitted concentration of half-maximal effect
# Procedure, shortened: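 Antagonist-mode intracellular calcium assay: DOI (4 nM) added after 5 min compound pre-incubation at room temperature to dye-loaded HTR2A-CHO cells. Fluorescence followed for 3 min, sampled every second.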
# [16] = cAMP Responsive Elements (CRE) small molecule agonists, cell-based qHTS assay (AID 1963590)
# Procedure, shortened: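 CRE-bla HEK 293T cells in DMEM with 10% dialyzed FBS, NEAA, pyruvate and 25 mM HEPES were plated 18 h at 37 C/5% CO2, then exposed to compounds in DMSO for 3 h before LiveBLAzer B/G FRET substrate addition.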
# [17] = cAMP Responsive Elements (CRE) small molecule antagonists, cell-based qHTS assay (AID 1963591; active = well fitted inhibition curve with a large enough effect in the signal ratio in the repeat runs, not every such curve was filed as active; the % refers to the signal ratio; note: potency is the fitted concentration of half-maximal effect)
# Procedure, shortened: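 CRE-bla HEK293T cells were plated 18 h at 37 °C/5% CO2, pinned with compound in DMSO, then stimulated with NKH477 at 0.25 uM final for 3 h. LiveBLAzer B/G FRET substrate was added and plates incubated 2 h at room temperature.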
# [18] = p53 small molecule agonists, cell-based qHTS assay with human liver microsomes (AID 1963577);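 note: p53 response element beta-lactamase reporter cells with liver microsomes plus NADPH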
# Procedure, shortened: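 Metabolically competent format: test substances, human liver microsomes and NADPH (both 0.5 mg/mL final) incubated with p53RE-bla cells 16 h at 37 C. Beta-lactamase reporter signal then quantified by fluorescence.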
# [19] = biological target: D(2) dopamine receptor (Homo sapiens) (UniProt P14416); assay: Dopamine D2 receptor (DRD2) small molecule agonists, cell-based qHTS assay (AID 1963594); note: nearly all actives have a fitted effect of over 35% in size; note: potency is the fitted concentration of half-maximal effect
# Procedure, shortened: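 HEK293 cells stably expressing DRD2 were cultured 24 h at 37 C, then given Ro20-1724 (0.1 mM final) and compounds for 10 min at room temperature. NKH477 (200nM) was then added for 30 min. cAMP was read by HTRF.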
# [20] = p53 small molecule agonists, cell-based qHTS assay (AID 1963582; active = well fitted activation curve with a large enough effect in the signal ratio in the repeat runs, not every such curve was filed as active; the % refers to the signal ratio)
# Procedure, shortened: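 p53RE-bla beta-lactamase reporter cells rested 5 h at 37 C/5% CO2, then received compounds in DMSO by pin transfer and were incubated 16 h at 37 C. LiveBLAzer B/G FRET substrate was loaded for 2 h at room temperature before fluorescence reading.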
Compound,Potency [1],Potency [2],Potency [3],Potency [4],Potency [5],Potency [6],Potency [7],Potency [8],Potency [9],Potency [10],Potency [11],Potency [12],Potency [13],Potency [14],Potency [15],Potency [16],Potency [17],Potency [18],Potency [19],Potency [20]
c1ccc2cc3c(cc2c1)-c1cccc2cccc-3c12,inactive,inactive,inactive,inactive,inactive,18 µM (active),inactive,inactive,inactive,inactive,inactive,inactive,inactive,inactive,,,,,,
COC(=O)N(OC)c1ccccc1COc1ccn(-c2ccc(Cl)cc2)n1,inactive,inactive,inactive,inactive,inactive,inactive,inactive,inactive,inactive,inactive,,,inactive,inactive,inactive,inactive,61.1 µM (active),,,
O=C(OC1CCCCC1)c1ccccc1C(=O)OC1CCCCC1,inactive,inactive,inactive,inactive,inactive,,inactive,inactive,,inactive,inactive,inactive,inactive,,inactive,,inactive,inactive,inactive,
CCOC(C(=O)OCCN(C)C)(c1ccccc1)c1ccccc1,inactive,inactive,inactive,inactive,inactive,inactive,inactive,inactive,inactive,,2.31 µM (active),inactive,inactive,inactive,inactive,,inactive,,,inactive
COc1cccc(C(=O)CCN[C@@H](C)[C@H](O)c2ccccc2)c1,inactive,33.5 µM (active),inactive,inactive,inactive,inactive,inactive,inactive,inactive,,inactive,inactive,inactive,15 µM (active),,inactive,,,inactive,inactive
CC(Cc1ccc2c(c1)OCO2)NO (stereo not given),inactive,inactive,inactive,inactive,inactive,inactive,inactive,inactive,inactive,1.33 µM (active),inactive,inactive,inactive,inactive,0.91 µM (active),inactive,inactive,,inactive,
CC(C)CBr,inactive,inactive,inactive,inactive,inactive,inactive,inactive,inactive,inactive,inactive,inactive,inactive,inactive,inactive,inactive,inactive,inactive,,inactive,
C=CC(=C)C,inactive,inactive,inactive,inactive,inactive,inactive,inactive,inactive,inactive,inactive,inactive,inactive,inactive,inactive,inactive,inactive,inactive,,inactive,inactive
CC(=O)[O][Sn]([c]1ccccc1)([c]1ccccc1)[c]1ccccc1,0.0486 µM (active),0.0193 µM (active),17.4 µM (active),49 µM (active),38.9 µM (active),,6.46 µM (active),1.62 µM (active),,24.5 µM (active),,24.5 µM (active),61.1 µM (active),3.06 µM (active),,,,inactive,52.4 µM (active),
C[C@H](CN1CCOCC1)C(C(=O)N1CCCC1)(c1ccccc1)c1ccccc1,inactive,inactive,inactive,inactive,inactive,inactive,inactive,inactive,inactive,,,inactive,inactive,inactive,inactive,,inactive,,inactive,inactive
COC(=O)C(C)N(C(=O)c1ccco1)c1c(C)cccc1C (stereo not given),inactive,inactive,inactive,inactive,inactive,,,inactive,inactive,inactive,inactive,inactive,inactive,inactive,inactive,inactive,,inactive,,inactive
Oc1ccc(I)cc1,inactive,inactive,inactive,inactive,inactive,,inactive,,,inactive,inactive,inactive,inactive,inactive,inactive,inactive,inactive,inactive,,inactive
C[C@]12Cc3nonc3C[C@@H]1CC[C@@H]1[C@@H]2CC[C@@]2(C)[C@H]1CC[C@]2(C)O,inactive,inactive,inactive,inactive,inactive,inactive,inactive,inactive,inactive,,inactive,inactive,,inactive,inactive,,,,inactive,inactive
CCCCCCCCP(=O)(O)O,inactive,inactive,inactive,inactive,inactive,inactive,inactive,inactive,inactive,inactive,inactive,inactive,inactive,inactive,inactive,inactive,,,inactive,
CC(C)N(Cc1ccccc1)C(=O)C(C)(C)C,inactive,inactive,inactive,inactive,inactive,inactive,inactive,inactive,inactive,inactive,inactive,inactive,inactive,inactive,inactive,,inactive,,,inactive
CCC(=O)C(CCN(C)C)(c1ccccc1)c1ccccc1,inactive,inactive,inactive,inactive,inactive,inactive,inactive,inactive,inactive,inactive,11.6 µM (active),inactive,inactive,inactive,16.3 µM (active),,,,inactive,inactive
COc1ccc([N+](=O)[O-])cc1O,inactive,inactive,inactive,inactive,inactive,inactive,inactive,inactive,inactive,inactive,inactive,inactive,inactive,inactive,inactive,inactive,,,inactive,inactive
Clc1ccc(-c2ccccc2)cc1,inactive,inactive,inactive,inactive,inactive,inactive,inactive,inactive,inactive,inactive,inactive,inactive,inactive,inactive,inactive,inactive,inactive,,inactive,inactive
C=CC(=O)OCCCCOC(=O)C=C,61.1 µM (active),24.3 µM (active),inactive,inactive,inactive,inactive,inactive,inactive,inactive,inactive,inactive,inactive,inactive,inactive,inactive,,,,inactive,inactive
OC(Cn1cncn1)(c1ccc(F)cc1)c1ccccc1F (stereo not given),inactive,inactive,inactive,inactive,inactive,,inactive,inactive,,inactive,,inactive,inactive,inactive,inactive,inactive,inactive,inactive,,inactive
Oc1ccccc1Br,inactive,inactive,inactive,inactive,inactive,,inactive,inactive,,inactive,inactive,inactive,inactive,inactive,inactive,inactive,,inactive,inactive,
CC(C1CC1)C(O)(Cn1cncn1)c1ccc(Cl)cc1 (stereo not given),inactive,inactive,inactive,inactive,inactive,inactive,inactive,inactive,inactive,inactive,inactive,inactive,inactive,inactive,inactive,inactive,,,inactive,inactive
CC(=O)C(Cl)C(=O)N(C)C (stereo not given),inactive,68.6 µM (active),inactive,inactive,inactive,,,,inactive,inactive,inactive,inactive,,inactive,inactive,inactive,inactive,inactive,inactive,inactive
O=c1[nH]c2ccccc2n1C1CCNCC1,inactive,inactive,inactive,inactive,inactive,inactive,inactive,inactive,inactive,inactive,inactive,inactive,,,inactive,inactive,inactive,,inactive,inactive
CC1N=C(N)OC1c1ccccc1 (stereo not given),inactive,inactive,inactive,inactive,inactive,inactive,inactive,inactive,inactive,inactive,inactive,inactive,inactive,,inactive,inactive,inactive,,inactive,inactive
CN1C(=S)CN=C(c2ccccc2)c2cc(Cl)ccc21,inactive,inactive,inactive,inactive,inactive,,inactive,inactive,inactive,inactive,inactive,inactive,inactive,,inactive,inactive,inactive,,inactive,
BrCCCCBr,inactive,inactive,inactive,inactive,inactive,inactive,inactive,,inactive,inactive,inactive,inactive,inactive,inactive,,inactive,,,inactive,inactive
